This note sets out measurements from PubChem BioAssay (EPA / NIEHS).

Experiment [1] addresses Bile acid receptor (Homo sapiens) (UniProt Q96RI1). The experiment is described as follows: ATG_IR1_CIS: Attagene CIS-FACTORIAL HepG2 Assay for human Nuclear Receptor Subfamily 1 Group H Member 4 (NR1H4), IR1 submotif (AID 2282946). The following applies: IR1 reporter transcription, actives raise or lower the signal. In short, it runs like this: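 Transient MRTU transfection, HepG2; 24 h dosing; RNA → RT-PCR → 6-FAM primer extension → HpaI digest → capillary electrophoresis fluorescence. Gain/loss of signal fitted relative to DMSO.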

Experiment [2] can be described thus: ATG_ISRE_CIS: Attagene CIS-FACTORIAL HepG2 Assay for human Interferon Regulatory Factor 1 (IRF1) binding to an Interferon-Stimulated Response Element (ISRE) (AID 2282948). The note with it: HepG2 ISRE cis-reporter (Attagene), mRNA transcription readout; actives raise or lower the signal. In a few lines:
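Quantitation relies on labelled RT-PCR fragments separated by capillary electrophoresis. Human HepG2 cells bearing cis-promoter reporter constructs were treated 24 h; DMSO served as baseline for bidirectional fitting.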

The nature of experiment [3]: ATG_M_32_CIS: Attagene CIS-FACTORIAL HepG2 Assay for M32 Transcription Factor (Internal Marker) (AID 2282949).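 Further: background control marker of the multiplexed CIS panel rather than a real target.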 The note with it: HepG2 Attagene cis-factorial M32 reporter, mRNA; actives raise or lower the signal. In short, it runs like this:
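Following 24 h chemical exposure of HepG2 cells transiently expressing cis-promoter reporter constructs, reporter transcript levels were determined by RT-PCR with fluorescent labelling and capillary electrophoresis, then fitted bidirectionally against DMSO.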

Experiment [4] is described as follows: ATG_M_06_CIS: Attagene CIS-FACTORIAL HepG2 Assay for M06 Transcription Factor (Internal Marker) (AID 2282950). The following applies: HepG2 Attagene CIS-FACTORIAL M06 internal marker reporter; actives raise or lower the signal. In a few lines: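 Terse: HepG2, transient MRTU transfection (FuGene 6), 24 h dosing; total RNA, oligo(dT) RT, PCR, FAM label, HpaI cut, capillary electrophoresis; bidirectional fit vs DMSO baseline; background-control endpoint.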

The target in experiment [5] is Hypoxia-inducible factor 1-alpha (Homo sapiens) (UniProt Q16665). Description: ATG_HIF1a_CIS: Attagene CIS-FACTORIAL HepG2 Assay for human Hypoxia Inducible Factor 1 (HIF1A) (AID 2282951). The following applies: HepG2 Attagene cis-factorial HIF1a reporter transcription; actives raise or lower the signal. In a few lines: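 HepG2, transient cis-reporter library, 24 h dosing. RNA → RT (oligo dT) → PCR → 6-FAM primer extension → HpaI → CE. Bidirectional curve fit vs DMSO.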
Hypoxia-inducible factor 1-alpha (Homo sapiens), sequence (Q16665 whole entry, looked up): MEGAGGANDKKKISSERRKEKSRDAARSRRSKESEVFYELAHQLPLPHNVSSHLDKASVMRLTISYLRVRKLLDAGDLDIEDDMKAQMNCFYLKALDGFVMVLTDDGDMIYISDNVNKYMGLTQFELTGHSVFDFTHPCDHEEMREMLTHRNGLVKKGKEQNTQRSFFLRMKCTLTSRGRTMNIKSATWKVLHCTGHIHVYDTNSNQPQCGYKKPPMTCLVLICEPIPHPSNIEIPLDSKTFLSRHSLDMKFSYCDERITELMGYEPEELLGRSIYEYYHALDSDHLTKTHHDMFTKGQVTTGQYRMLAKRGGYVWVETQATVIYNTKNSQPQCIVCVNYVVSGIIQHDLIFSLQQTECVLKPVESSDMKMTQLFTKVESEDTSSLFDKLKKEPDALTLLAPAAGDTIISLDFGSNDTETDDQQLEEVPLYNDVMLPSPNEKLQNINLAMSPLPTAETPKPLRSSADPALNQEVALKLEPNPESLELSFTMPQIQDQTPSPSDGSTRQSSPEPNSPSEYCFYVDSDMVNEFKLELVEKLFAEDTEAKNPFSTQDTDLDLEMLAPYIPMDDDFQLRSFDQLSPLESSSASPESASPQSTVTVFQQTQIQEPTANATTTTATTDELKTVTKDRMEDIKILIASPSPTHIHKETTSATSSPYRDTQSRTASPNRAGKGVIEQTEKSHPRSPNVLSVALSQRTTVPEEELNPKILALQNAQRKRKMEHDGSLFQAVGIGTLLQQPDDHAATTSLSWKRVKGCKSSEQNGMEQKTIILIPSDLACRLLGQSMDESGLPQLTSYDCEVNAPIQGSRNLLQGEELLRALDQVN

In experiment [6] the target is Hepatocyte nuclear factor 6 (Homo sapiens) (UniProt Q9UBC0). Description: ATG_HNF6_CIS: Attagene CIS-FACTORIAL HepG2 Assay for human Hepatocyte Nuclear Factor 6 (HNF6) (AID 2282952). The note with it: HepG2 Attagene cis-factorial HNF6 reporter transcription; actives raise or lower the signal. In short, it runs like this:
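Multiplexed mRNA reporter assay in transfected HepG2; 24 h dosing; RT-PCR plus capillary electrophoresis fluorescence; DMSO-referenced bidirectional curve fitting.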

Experiment [7] concerns the target Heat shock factor protein 1 (Homo sapiens) (UniProt Q00613). Description: ATG_HSE_CIS: Attagene CIS-FACTORIAL HepG2 Assay for human Heat Shock Transcription Factor 1 (HSE) (AID 2282953). The following applies: HepG2 HSE cis-reporter, Attagene RNA transcription; actives raise or lower the signal. In short, it runs like this: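 Read-out: fluorescence of reporter-specific RT-PCR fragments separated by capillary electrophoresis. HepG2 carrying transfected cis-element reporter units; 24 h dosing; activity fitted in both directions relative to DMSO baseline.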

Experiment [8] is described as follows: ATG_MRE_CIS: Attagene CIS-FACTORIAL HepG2 Assay for human Metal Responsive Element (MRE) (AID 2282954). The note with it: HepG2 MRE cis-reporter transcription, Attagene multiplex; actives raise or lower the signal. In a few lines: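 HepG2 cells transiently transfected with multiple cis-element reporter units measure endogenous MTF1-driven transcription. After 24 h compound exposure, reporter mRNA is quantified by RT-PCR with 6-FAM labelling, HpaI digestion and capillary electrophoresis; bidirectional fits versus DMSO.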

Experiment [9] in a line: ATG_PBREM_CIS: Attagene CIS-FACTORIAL HepG2 Assay for human Phenobarbital-responsive Enhancer Module (PBREM) (AID 2282955). The following applies: HepG2 PBREM cis-reporter, Attagene multiplexed transcription; actives raise or lower the signal. In a few lines: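 HepG2, transient MRTU transfection, 24 h dosing; RNA → oligo(dT) RT → PCR → 6-FAM extension → HpaI → CE. Bidirectional fit vs DMSO.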

For experiment [10], the target named is Paired box protein Pax-6 (Homo sapiens) (UniProt P26367). Description: ATG_Pax6_CIS: Attagene CIS-FACTORIAL HepG2 Assay for human Paired Box 6 (PAX6) (AID 2282956). The following applies: HepG2 CIS-FACTORIAL PAX6 reporter transcription, RNA readout; actives raise or lower the signal. In short, it runs like this:
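After twenty-four hours of chemical exposure, transfected HepG2 cells are harvested for RNA. Cis-promoter reporter transcripts are amplified, fluorescently labelled and sized by capillary electrophoresis, with gain and loss of signal scored against DMSO.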

The nature of experiment [11]: ATG_PXRE_CIS: Attagene CIS-FACTORIAL HepG2 Assay for human Pregnane X Receptor Element (PXRE) (AID 2282957). The note with it: HepG2 Attagene CIS-FACTORIAL PXRE reporter, mRNA; actives raise or lower the signal. In a few lines: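 Cells: HepG2, transiently transfected reporter units under cis promoter control. Exposure: 24 h. Detection: reporter mRNA via RT-PCR/CE fluorescence; bidirectional fitting, DMSO-referenced.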

A short description of experiment [12]: ATG_RORE_CIS: Attagene CIS-FACTORIAL HepG2 Assay for human RAR-related Orphan Receptor Element (RORE) (AID 2282959). The following applies: HepG2 Attagene cis-factorial RORE reporter, mRNA; actives raise or lower the signal. In a few lines: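 Multiplexed reporter assay measuring mRNA induction from a cis promoter element in transiently transfected HepG2 cells after 24 h treatment. Detection via RT-PCR and capillary electrophoresis fluorescence; DMSO serves as baseline.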

Experiment [13] can be described thus: ATG_Sox_CIS: Attagene CIS-FACTORIAL HepG2 Assay for human SRY-box transcription factor (SOX) (AID 2282960). The following applies: HepG2 Attagene cis-factorial SOX reporter, mRNA; actives raise or lower the signal. In a few lines:
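Cells were transfected with reporter constructs under cis-regulatory promoters, then exposed to chemicals for 24 h. Reporter transcripts were quantified by fluorescence after RT-PCR and capillary electrophoresis; activity was fitted in both directions against DMSO.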

Experiment [14] addresses Transcription factor Sp1 (Homo sapiens) (UniProt P08047). Description: ATG_Sp1_CIS: Attagene CIS-FACTORIAL HepG2 Assay for human Specificity Protein 1 (Sp1) (AID 2282961). The note with it: HepG2 Sp1 cis-reporter transcription, actives raise or lower the signal. In a few lines: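 Measures mRNA induction of an Sp1-linked reporter in HepG2 cells 24 h post-dosing. Multiplexed reporters read by RT-PCR and capillary electrophoresis; DMSO serves as negative control and baseline.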

Experiment [15] in a line: ATG_SREBP_CIS: Attagene CIS-FACTORIAL HepG2 Assay for human Sterol Regulatory Element Binding (SREBP) (AID 2282962). The note with it: HepG2 Attagene cis-factorial SREBP reporter, mRNA; actives raise or lower the signal. In short, it runs like this: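 Twenty-four hours after chemical dosing of transfected HepG2 cultures, reporter RNA was converted to cDNA, amplified, end-labelled with 6-FAM and resolved by capillary electrophoresis. Responses were fitted relative to DMSO.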

Experiment [16] has as its target Signal transducer and activator of transcription 3 (Homo sapiens) (UniProt P40763). Description: ATG_STAT3_CIS: Attagene CIS-FACTORIAL HepG2 Assay for human Signal Transducer and Activator of Transcription 3 (STAT3) (AID 2282963). The note with it: HepG2, Attagene cis-factorial STAT3 reporter transcription; actives raise or lower the signal. In a few lines:
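HepG2 cells transiently transfected with cis-element-driven multiple reporter transcription units; after 24 h chemical exposure, reporter mRNA measured by RT-PCR, 6-FAM primer-extension labelling, HpaI digestion and capillary electrophoresis. Bidirectional fitting versus DMSO baseline.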

Experiment [17] is described as follows: ATG_TA_CIS: Attagene CIS-FACTORIAL HepG2 Assay for human TA Basal Promoter (AID 2282964). The following applies: HepG2 Attagene CIS-factorial TA basal promoter reporter; actives raise or lower the signal. In a few lines: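 Transfected HepG2, 24 h compound exposure; RNA → RT-PCR → FAM primer extension → HpaI cut → CE fluorescence. Gain/loss-of-signal fitted against DMSO negative control. Background-control readout.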

Experiment [18] can be described thus: ATG_TCF_b_cat_CIS: Attagene CIS-FACTORIAL HepG2 Assay for human T-Cell-Factor with beta-catenin (TCF/b-cat) (AID 2282965). The following applies: HepG2 TCF/beta-catenin cis-reporter transcription, actives raise or lower the signal. In a few lines:
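HepG2 cells transiently transfected with multiple cis-promoter-regulated reporter transcription units, so endogenous transcription factor activity is measured. Reporter mRNA read 24 hours after dosing by RT-PCR, fluorescent labelling and capillary electrophoresis; bidirectional fitting against DMSO.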

Experiment [19] in a line: ATG_GRE_CIS: Attagene CIS-FACTORIAL HepG2 Assay for human Glucocorticoid Response Elements (GRE) (AID 2282947). The following applies: HepG2 GRE cis-reporter, Attagene multiplex mRNA; actives raise or lower the signal. In short, it runs like this:
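HepG2 cells transiently transfected with multiple cis-promoter reporter units measure endogenous TF activity; 24 h compound exposure. Reporter mRNA quantified by RT-PCR, FAM labelling, HpaI digestion and capillary electrophoresis; bidirectional fit vs DMSO baseline.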

The nature of experiment [20]: ATG_PPRE_CIS: Attagene CIS-FACTORIAL HepG2 Assay for human Peroxisome Proliferator-activated Response Element (PPRE) (AID 2282958). The following applies: HepG2 PPRE cis-element reporter, Attagene transcription factor profiling; actives raise or lower the signal. In short, it runs like this:
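Transcript-level reporter induction in transfected HepG2 cells after 24 h chemical exposure, quantified by fluorescence from RT-PCR products separated by capillary electrophoresis.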

Broadly, the AC50 is the concentration giving half of the maximal activity seen.

Calls of active or inactive are those of the source. How the source made its calls: active means hit-call score of the fitted dose curve at least 0.9, where 1 is the maximum; inactive means score below 0.9.

Hepatocyte nuclear factor 6 (Homo sapiens), sequence (Q9UBC0 whole entry, looked up): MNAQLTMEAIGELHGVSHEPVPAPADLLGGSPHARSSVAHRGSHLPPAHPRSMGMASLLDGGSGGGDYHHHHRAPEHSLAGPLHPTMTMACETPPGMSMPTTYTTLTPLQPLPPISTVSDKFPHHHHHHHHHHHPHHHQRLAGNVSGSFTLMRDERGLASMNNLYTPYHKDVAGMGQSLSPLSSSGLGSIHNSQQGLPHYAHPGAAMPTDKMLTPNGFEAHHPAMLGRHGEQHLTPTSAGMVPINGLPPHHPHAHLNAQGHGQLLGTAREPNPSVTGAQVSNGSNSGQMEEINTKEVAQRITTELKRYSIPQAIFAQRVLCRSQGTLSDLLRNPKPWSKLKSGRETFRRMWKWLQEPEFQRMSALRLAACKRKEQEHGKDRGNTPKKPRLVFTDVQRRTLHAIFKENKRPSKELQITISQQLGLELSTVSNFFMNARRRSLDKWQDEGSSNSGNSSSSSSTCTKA
Transcription factor Sp1 (Homo sapiens), sequence (P08047 whole entry, looked up): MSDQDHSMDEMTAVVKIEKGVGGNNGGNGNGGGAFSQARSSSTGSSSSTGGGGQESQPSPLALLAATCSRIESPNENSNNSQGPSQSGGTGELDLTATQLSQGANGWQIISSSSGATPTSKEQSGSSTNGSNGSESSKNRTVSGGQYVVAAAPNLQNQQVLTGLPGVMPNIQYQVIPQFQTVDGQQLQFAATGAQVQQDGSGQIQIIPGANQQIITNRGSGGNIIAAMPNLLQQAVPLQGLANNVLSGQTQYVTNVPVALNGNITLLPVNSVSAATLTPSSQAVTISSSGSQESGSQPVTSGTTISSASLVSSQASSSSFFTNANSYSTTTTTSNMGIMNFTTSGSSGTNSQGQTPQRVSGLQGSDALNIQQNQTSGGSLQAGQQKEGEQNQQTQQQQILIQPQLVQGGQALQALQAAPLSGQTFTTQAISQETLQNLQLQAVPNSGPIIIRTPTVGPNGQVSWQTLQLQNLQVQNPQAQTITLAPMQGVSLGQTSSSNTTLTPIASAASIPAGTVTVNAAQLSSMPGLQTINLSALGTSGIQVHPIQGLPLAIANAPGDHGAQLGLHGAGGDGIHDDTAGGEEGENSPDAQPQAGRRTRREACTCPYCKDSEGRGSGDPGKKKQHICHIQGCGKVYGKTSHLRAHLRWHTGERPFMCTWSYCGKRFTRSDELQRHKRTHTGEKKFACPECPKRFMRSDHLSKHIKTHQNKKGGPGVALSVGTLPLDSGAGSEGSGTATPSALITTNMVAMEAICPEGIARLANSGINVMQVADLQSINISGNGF
Heat shock factor protein 1 (Homo sapiens), sequence (Q00613 whole entry, looked up, the tested form may be a part): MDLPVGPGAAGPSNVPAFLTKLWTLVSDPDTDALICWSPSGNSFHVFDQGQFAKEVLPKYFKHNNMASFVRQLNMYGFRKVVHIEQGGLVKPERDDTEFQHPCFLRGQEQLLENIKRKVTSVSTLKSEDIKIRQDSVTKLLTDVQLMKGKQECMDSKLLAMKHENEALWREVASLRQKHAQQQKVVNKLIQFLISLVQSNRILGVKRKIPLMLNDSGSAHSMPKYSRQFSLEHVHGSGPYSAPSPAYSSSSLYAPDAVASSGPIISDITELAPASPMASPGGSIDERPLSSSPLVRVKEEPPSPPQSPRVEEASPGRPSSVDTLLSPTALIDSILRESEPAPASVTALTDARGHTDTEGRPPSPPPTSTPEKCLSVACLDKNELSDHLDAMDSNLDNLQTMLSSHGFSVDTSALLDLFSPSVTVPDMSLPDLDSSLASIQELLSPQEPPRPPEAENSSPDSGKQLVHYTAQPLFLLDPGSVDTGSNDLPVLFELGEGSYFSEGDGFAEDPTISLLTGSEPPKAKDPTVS
Signal transducer and activator of transcription 3 (Homo sapiens), sequence (P40763 whole entry, looked up): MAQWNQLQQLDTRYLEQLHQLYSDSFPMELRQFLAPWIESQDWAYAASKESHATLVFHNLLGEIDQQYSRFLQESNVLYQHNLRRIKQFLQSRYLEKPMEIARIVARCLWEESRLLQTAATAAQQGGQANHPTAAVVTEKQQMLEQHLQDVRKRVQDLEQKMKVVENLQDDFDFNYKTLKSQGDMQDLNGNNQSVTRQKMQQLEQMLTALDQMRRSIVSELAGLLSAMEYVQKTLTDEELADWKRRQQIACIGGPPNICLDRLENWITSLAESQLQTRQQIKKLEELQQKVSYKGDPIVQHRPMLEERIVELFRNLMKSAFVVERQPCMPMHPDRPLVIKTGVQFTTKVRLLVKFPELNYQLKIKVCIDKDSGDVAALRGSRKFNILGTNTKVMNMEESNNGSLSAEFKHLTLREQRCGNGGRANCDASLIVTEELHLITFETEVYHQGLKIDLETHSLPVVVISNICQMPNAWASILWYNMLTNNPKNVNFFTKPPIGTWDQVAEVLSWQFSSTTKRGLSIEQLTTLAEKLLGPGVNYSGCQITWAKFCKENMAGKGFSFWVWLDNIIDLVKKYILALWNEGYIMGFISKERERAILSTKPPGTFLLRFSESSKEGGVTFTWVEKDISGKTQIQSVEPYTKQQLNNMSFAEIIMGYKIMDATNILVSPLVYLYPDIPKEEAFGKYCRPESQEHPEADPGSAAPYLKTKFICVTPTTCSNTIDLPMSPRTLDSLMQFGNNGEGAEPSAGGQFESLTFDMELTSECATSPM
Paired box protein Pax-6 (Homo sapiens), sequence (P26367 whole entry, looked up): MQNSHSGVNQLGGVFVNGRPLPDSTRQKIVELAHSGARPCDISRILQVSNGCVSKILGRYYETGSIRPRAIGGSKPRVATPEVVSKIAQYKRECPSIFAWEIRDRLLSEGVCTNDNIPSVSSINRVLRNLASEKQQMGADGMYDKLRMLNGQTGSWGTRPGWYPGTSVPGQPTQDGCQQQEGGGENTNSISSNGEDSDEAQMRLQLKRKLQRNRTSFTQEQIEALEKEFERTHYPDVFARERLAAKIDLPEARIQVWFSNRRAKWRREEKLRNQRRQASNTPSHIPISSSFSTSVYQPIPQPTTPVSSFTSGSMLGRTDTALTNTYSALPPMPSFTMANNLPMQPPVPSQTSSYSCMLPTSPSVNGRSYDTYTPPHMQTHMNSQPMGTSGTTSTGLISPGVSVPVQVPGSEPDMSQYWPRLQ
Bile acid receptor (Homo sapiens), sequence (Q96RI1 whole entry, looked up): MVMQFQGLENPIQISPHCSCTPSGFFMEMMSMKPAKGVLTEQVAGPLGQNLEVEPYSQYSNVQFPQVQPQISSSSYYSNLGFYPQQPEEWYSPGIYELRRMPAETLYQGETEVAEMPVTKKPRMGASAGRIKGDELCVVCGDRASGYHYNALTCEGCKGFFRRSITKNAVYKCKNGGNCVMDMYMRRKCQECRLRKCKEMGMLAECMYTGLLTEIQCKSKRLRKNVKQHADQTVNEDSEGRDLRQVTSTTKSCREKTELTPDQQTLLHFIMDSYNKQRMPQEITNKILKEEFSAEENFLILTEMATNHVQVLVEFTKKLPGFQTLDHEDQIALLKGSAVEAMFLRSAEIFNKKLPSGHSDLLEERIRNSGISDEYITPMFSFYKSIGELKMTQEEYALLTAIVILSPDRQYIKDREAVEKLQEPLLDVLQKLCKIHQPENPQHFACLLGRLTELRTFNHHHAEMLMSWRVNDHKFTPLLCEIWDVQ

With `CCOC(=O)CC(CC(=O)OCC)(OC(C)=O)C(=O)OCC`, the outcome in experiment [1], in experiment [2], in [3], in experiment [4], in [5] and in experiment [6] was inactive. The outcome in experiment [7], in experiment [8], in experiment [9], in [10], in experiment [12] and in experiment [13] was inactive. The call in experiment [14], in experiment [15], in experiment [16], in experiment [17] and in experiment [18] was inactive. The AC50 in experiment [11] is 27.3 µM (active).
As to `CC(C)=CCCC(C)=CC=O`, the call in [19], in experiment [2], in [3], in experiment [4], in experiment [6] and in experiment [7] was inactive. Also, the outcome in experiment [9], in [10], in [20], in experiment [12], in experiment [14] and in experiment [15] was inactive. Moreover, the compound was classed as inactive in [16] and in experiment [17]. In addition, the concentration at half-maximal activity (AC50) in experiment [5] was 100 µM (active); in experiment [8] it was 100 µM (active); in [11], 4.7 µM (active); in [18] it was 157 µM (active).
Turning to `Nc1ccc(Nc2ccccc2)cc1`, the outcome in experiment [19], in experiment [2], in experiment [3], in [4], in experiment [5] and in [6] was inactive. In addition, the compound was classed as inactive in [7], in [8], in experiment [9], in experiment [10], in experiment [11] and in [12]. In addition, the outcome in experiment [13], in experiment [14], in [15], in experiment [16], in [17] and in experiment [18] was inactive.
